# Laboratory results reported in PubChem BioAssay (NCI).
# Compounds without any hit were thinned out: in the full panel of roughly 83,000, 20% have a hit.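 Activity criterion: percent growth below 10, measured after cells in 96-well plates were exposed to a single compound concentration for 48 hours.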 Unmarked numbers belong to inactive results. Calls of active or inactive are those of the source.
# How the values were obtained:
# Assay in all cases: NCI-60 one-dose screen, 48 h (100 = growth as untreated, 0 = no growth, -100 = all killed)
# Conditions in all cases: 10 µM unless noted
# T-47D breast = system: T-47D breast
# BT-549 breast = system: BT-549 breast
# MDA-MB-435 melanoma = system: MDA-MB-435 melanoma
# SW-620 colon = system: SW-620 colon
# MCF7 breast = system: MCF7 breast
# HCT-116 colon = system: HCT-116 colon
# HCC-2998 colon = system: HCC-2998 colon
# KM12 colon = system: KM12 colon
# MDA-MB-468 breast = system: MDA-MB-468 breast
Structure (SMILES),growth (T-47D breast),growth (BT-549 breast),growth (MDA-MB-435 melanoma),growth (SW-620 colon),growth (MCF7 breast),growth (HCT-116 colon),growth (HCC-2998 colon),growth (KM12 colon),growth (MDA-MB-468 breast)
S=C(Nc1ccc(OCc2nc3ccccc3[nH]2)cc1)NC1CCCCC1,88.5%,109%,105%,120%,75.3%,102%,111%,82.1%,107%
Cc1ccc(C(=O)CSc2nc3ccc(F)cc3c(=O)n2-c2ccc(Cl)cc2)cc1,96.5%,1.44% (active),76.1%,75%,65.2%,24.4%,81.3%,96.3%,44.7%
Cc1ccc(Cc2cnc(NC(=O)c3ccc(/C=C4\SC(=S)N(C)C4=O)cc3)s2)cc1,23.9%,37.9%,-18.7% (active),35.8%,19.6%,22.7%,41.1%,11.2%,4.76% (active)
CC(C)Sc1nc(NCCc2c[nH]c3ccccc23)c(C#N)c(-c2ccccc2)n1,-9.65% (active),55.1%,48.1%,-11.6% (active),-22.5% (active),0.232% (active),4.86% (active),6.51% (active),-4.09% (active)
Cn1cc(-c2cc(N)n3nc(-c4cn(C)c5ccccc45)cc3n2)c2cc(Cl)ccc21,-30.9% (active),63%,-71.9% (active),-35.3% (active),-69.9% (active),-89.1% (active),-73% (active),-50% (active),-31.9% (active)
CN(C)c1ccnc(NCCCSC(c2ccccc2)(c2ccccc2)c2ccccc2)c1,28%,48.9%,11.3%,8.86% (active),-35.8% (active),-82.3% (active),12.2%,46.7%,-34.9% (active)
COc1ccc(/C=C/c2nc3ccccc3nc2Nc2cccc(C)c2)cc1,77.7%,99.9%,98.3%,95.3%,67.3%,87.3%,116%,97.2%,101%
CCCCCCCS(=O)(=O)N1CCCC(C(=O)Nc2nc3ccc(NC(=O)c4ccc(F)c(OC)c4F)cc3s2)C1 (stereo unspecified),41.9%,55.8%,72.2%,64.6%,27.6%,25.1%,58.2%,63.8%,-4.4% (active)
Nc1nc(C(F)(F)F)cs1,99.4%,114%,100%,104%,93.2%,111%,105%,100%,101%
Nc1nnc(-c2c[nH]c3ncc(Br)cc23)c(-c2c[nH]c3ccc(F)cc23)n1,38.2%,54.4%,26%,20.9%,18.6%,26%,45.9%,30.5%,13.1%
CC1(C)CC[C@]2(C(=O)Nc3ccc(Br)cc3)CC[C@]3(C)C(=CCC4[C@@]5(C)C[C@@H](O)[C@H](O)[C@@](C)(CO)C5CC[C@]43C)C2C1 (stereo partly specified),-9.58% (active),-35.4% (active),3.33% (active),18.8%,1.85% (active),-15.8% (active),-33.4% (active),-52.9% (active),-3.95% (active)
Cn1cc(NC(=O)c2cc(NC(=O)c3ccc(C#Cc4ccccc4)cc3)cn2C)cc1C(=O)NCCCN1CCOCC1,22.2%,73.5%,-56.6% (active),-44.3% (active),-93.1% (active),-87.3% (active),-56% (active),3.14% (active),-69.7% (active)
S=c1c2ccccc2nc2n1CCc1c-2[nH]c2ccccc12,37.2%,49.9%,88.6%,80.9%,43%,48.7%,64.9%,80.9%,47.9%
C=C1CCC2C3(C)COC(c4cc(F)cc(F)c4)OC3CCC2(C)C1CC(O)C1=CCOC1=O (stereo unspecified),40.5%,-12.9% (active),60%,-44.2% (active),15.3%,-33.8% (active),45.8%,60.5%,70.7%
C=C1CCC2C3(C)COC(c4cccs4)OC3CCC2(C)C1CC(Sc1ccccc1)C1=CCOC1=O (stereo unspecified),82.3%,25.8%,87.2%,80%,38.2%,32.4%,81.5%,89.2%,90.5%
COc1ccc(C2CC(c3ccc(S(=O)(=O)NCCNc4nc(Nc5ccc(F)cc5)nc(N(C)C)n4)cc3)=Nc3c(N)nc(N)nc3N2)cc1 (stereo unspecified),66.2%,57.1%,83.3%,96%,47.6%,51.2%,90.6%,82.5%,8.63% (active)
Cc1cc(C)cc(NC(=O)Cn2cc(COn3nnc4ccccc43)nn2)c1,100%,108%,100%,115%,99.5%,103%,104%,114%,98.7%
NS(=O)(=O)c1ccc(N=Nc2c(O)n(CC(=O)Nc3ccccc3Cl)c3ccccc23)cc1,19.7%,-4.12% (active),34.5%,24.5%,6% (active),8.6% (active),28.3%,17.1%,26.3%
c1ccc(-c2csc(Nc3cccc(Nc4nc(-c5ccccc5)cs4)c3)n2)cc1,24%,31.7%,44.7%,66.2%,15.6%,40%,35.5%,1.06% (active),39.2%
Cc1sc(C(NC(=O)OCCn2c([N+](=O)[O-])cnc2C)C(F)(F)Cl)nc1-c1ccc(OC(F)(F)F)cc1 (stereo unspecified),-66.1% (active),-92.2% (active),-43.7% (active),-67.1% (active),-85.1% (active),-80.3% (active),-96.6% (active),-61.9% (active),-93.4% (active)
CC(/C=C1\SC(=S)N(CCCC(=O)NC(CC(C)C)C(=O)O)C1=O)=C\c1ccccc1 (stereo unspecified),89.7%,78%,94.8%,112%,82.1%,71%,108%,57.9%,86.7%
Cc1cccc(-c2nc(Nc3cccc(S(N)(=O)=O)c3)c3ccccc3n2)c1,36.4%,88.6%,46.4%,67.6%,33.3%,-5.73% (active),-1.53% (active),11.6%,38.6%
CCN(CC)c1ccnc(CNCCSC(c2ccccc2)(c2ccccc2)c2ccc(C)cc2)c1,-67.8% (active),-91.9% (active),-90.6% (active),-72.2% (active),-82.4% (active),-88.2% (active),-96.4% (active),-83.9% (active),-92.3% (active)
CCCCn1c(O)c(N=Nc2nc(-c3cc4ccccc4oc3=O)cs2)c2cc(Br)ccc21,107%,132%,111%,114%,89.8%,107%,111%,114%,113%
COc1ccc2c(c1)C(=N/N=C(\C)c1ccc(OC)c(S(N)(=O)=O)c1)C(=O)N2,87%,59%,96.1%,93.9%,90.3%,88.6%,111%,97.5%,78.6%
Cn1cc(-c2nc(N)nnc2-c2c[nH]c3ccc(Br)cc23)c2cc(Br)cnc21,34.6%,-33.4% (active),-20.8% (active),20.8%,3.81% (active),-37.1% (active),1.16% (active),5.44% (active),1.62% (active)
Cc1ccc(-c2nc(C#N)c(S(=O)(=O)N3CCN(S(=O)(=O)c4ccc(Cl)cc4)CC3)o2)cc1,92.1%,99.8%,94.8%,109%,75.8%,84.9%,106%,109%,61.9%
CN(C)CCn1c2ccccc2c2nc3cc(C(F)(F)F)ccc3nc21,59.4%,62.2%,40.3%,22.5%,6.18% (active),16.8%,41.6%,42.9%,35.3%
COCOc1ccc2c(=O)c(C)c(C(=O)N[C@@H](Cc3ccccc3)C(O)C(=O)NCCc3ccc(OC)cc3)oc2c1 (stereo partly specified),97.1%,122%,115%,114%,103%,104%,125%,108%,95.2%
